Screening results as filed in PubChem BioAssay.
dFosB act-1: activators of delta FosB homodimer, primary screen, biochemical, fluorescence polarization, TAMRA-CDK5 oligo, single point; purified delta FosB; percent of positive-control signal above neutral wells; activation, % at 25 µM; 340,000 tested, 0.99% active; AID 493131, 2011;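 active = mean activation above about 17%, with every replicate also reaching it, limit read from the data, passing the limit was not always enough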
Target sequence (P13346 whole entry, looked up): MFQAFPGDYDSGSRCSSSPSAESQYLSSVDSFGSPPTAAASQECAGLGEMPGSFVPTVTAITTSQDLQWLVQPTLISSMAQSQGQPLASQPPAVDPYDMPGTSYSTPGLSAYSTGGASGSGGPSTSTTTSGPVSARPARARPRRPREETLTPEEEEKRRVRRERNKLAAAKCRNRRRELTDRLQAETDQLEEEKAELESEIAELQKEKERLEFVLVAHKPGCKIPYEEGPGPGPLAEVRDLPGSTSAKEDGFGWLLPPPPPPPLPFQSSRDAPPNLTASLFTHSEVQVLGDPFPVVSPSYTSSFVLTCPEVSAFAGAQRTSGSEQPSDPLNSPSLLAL
MEKK2wt PB1 HTS: modulators of MEK5 binding to wildtype MEKK2, primary screen, biochemical, multiplex bead flow cytometry, Alexa488-MEK5. Mitogen-activated protein kinase kinase kinase 2 (Homo sapiens), Q9Y2U5. Alexa488-MEK5 binding to MEKK2 WT; actives lie on both sides. binding response (% of control), % at 10 µM. 290,000 tested, 1.1% active; in the data active = binding response below about 67% or above about 130%
DNA FID counter: compounds displacing fluorescent DNA intercalator, primary screen, artefact control for HCV NS3 helicase inhibitor project, biochemical, FID fluorescence | DNA fluorescent intercalator displacement | inhibition, % at 7.9 µM | 290,000 tested, 0.17% active | AID 1845, 2009; in the data active = inhibition above about 37%;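 also: higher means more ethidium bromide displaced from hairpin DNA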
MEKK3 PB1 HTS: modulators of MEKK3-MEK5 PB1 binding, primary screen, biochemical, wildtype MEKK3, multiplex bead flow cytometry, Alexa488-MEK5; 290,000 tested, 1.4% active; binding response (% of control), % at 10 µM; AID 1529, 2009; Mitogen-activated protein kinase kinase kinase 3 (Homo sapiens), Q99759; bead-based flow cytometry, Alexa488-MEK5 binding to MEKK3; actives lie on both sides; 0 = blocked by unlabeled MEK5, 100 = vehicle;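 active = binding response more than 3 SD above or below the average of its plate-row segment, actives on both sides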;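 also: Alexa488 bead fluorescence after subtracting the streptavidin-only scavenger bead signal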
MEKK2 mut-MEK5: MEK5 binding signal on mutant MEKK2 PB1, primary screen, biochemical, multiplex bead flow cytometry, Alexa488-MEK5. Alexa488-MEK5 binding to MEKK2 mutant. 290,000 tested, 0.35% active. percent response, % at 10 µM; in the data active = percent response above about 24%, passing the limit was not always enough
dFosB act-2: activators of mouse delta FosB DNA binding, confirmation, biochemical, fluorescence polarization, TAMRA-CDK5 oligo, cherry-picked samples. activation, % at 24.9 µM. AID 588690, 2011. 2,400 tested, under 10 active. shares compounds with dFosB act-1. purified delta FosB; normalised: neutral wells 0, positive control 100;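 active = highest replicate activation at or above 34% and every replicate reaching that threshold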;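 also: higher polarization means more probe DNA bound by delta FosB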
A number is an active result; - = inactive; . = not tested or not shown. Sampled rows, rich in hits. Any-hit rate of the full collection: about 2.9%.

SMILES | dFosB act-1 | MEKK2wt PB1 HTS | DNA FID counter | MEKK3 PB1 HTS | MEKK2 mut-MEK5 | dFosB act-2
C=CCSc1nc2c(C(=O)OCC)nnn2c2ccccc12 | - | - | - | - | - | .
O=C(NNC(=O)c1ccc(NC(=O)c2ccccc2)cc1)c1ccccc1 | 17.6 | - | - | - | - | -
c1csc(-c2nc3c4ccccc4c4ccccc4c3[nH]2)c1 | - | - | - | - | - | .
O=[N+]([O-])c1cc(Cl)cc(/C=N/n2cnnc2)c1O | - | - | - | - | - | .
CCOc1ccc(C(=O)N/N=C/c2cc([N+](=O)[O-])cs2)cc1 | 21 | - | - | - | - | -
CC(C)c1nc(SCC(=O)Nc2ccc3c(c2)OCCO3)c2c(=O)n(C)c(=O)n(C)c2n1 | 24 | - | - | - | - | -
Cc1c(N=NC2=C(O)CCCC2=O)c(=O)n(-c2ccccc2)n1C | - | - | - | - | - | .
CC12CCC(=O)N1C(C(=O)Nc1ccc(Cl)c(S(=O)(=O)N3CCCCC3)c1)CS2 (configuration not stated) | - | . | . | . | . | .
CN(C(=O)CSc1nnc(-c2ccco2)n1Cc1ccccc1)C1CCS(=O)(=O)C1 (configuration not stated) | - | . | . | . | . | .
Cc1ccc(-c2nc(NC(=O)CSc3nnc(C)s3)ns2)cc1 | 27 | - | - | - | - | -
CC(C)C[C@@H](CN1CCCC1CN1C(=S)NC[C@@H]1Cc1ccc(O)cc1)N1C[C@H](Cc2ccccc2)N(CCc2ccccc2)C1=S (some centres not stated) | 61.3 | . | . | . | . | -
CCOc1ccc(-c2nnc3ccc(SCC(=O)Nc4nc5ccc(C)cc5s4)nn23)cc1 | 42 | - | - | - | - | -
Cc1c(-c2nc(N)nc(Nc3ccc(F)cc3)n2)oc2ccccc12 | 70.7 | - | - | - | - | -
Oc1[nH]c2ccccc2c1C1=NCCCC1 | - | - | - | - | - | .
Cc1ccc(NC(=O)C2CC(=O)N(c3ccccc3Cl)C2)cc1S(=O)(=O)N1CCOCC1 (configuration not stated) | - | . | . | . | . | .
O=C(COC(=O)c1ccc2c(c1)C(=O)N(Cc1ccncc1)C2=O)Nc1cccc2ccccc12 | 27 | - | - | - | - | -
Cc1nc(C(F)(F)F)c(C(=O)N=CN(C)C)s1 | - | - | - | - | - | .
CCCCOc1ccc(Br)cc1CSC(=N)N | - | - | - | - | - | .
CC(C)Cc1nnc(NC(=O)CCC(=O)NCc2ccccc2Cl)s1 | 19 | - | - | - | - | -
O=C(CSc1cn(Cc2ccccc2)c2ccccc12)NCc1ccc(F)cc1 | - | - | - | - | - | .
O=C(N/N=C/c1cccc2nccnc12)c1ccccc1O | 23 | - | - | - | - | -
CCc1ccccc1NC(=O)CCc1nc(-c2ccc(C)cc2)no1 | 21 | - | - | - | - | -
CCc1cccc(NC(=O)C(NC(=O)C2CCCCC2)C(C)C)c1 (configuration not stated) | - | - | - | - | - | .
COc1cccc(-n2nnc3c(=O)n(CC(=O)Nc4ccc(C)cc4)cnc32)c1 | 27.0 | - | - | - | - | -
Cc1cc(C(=O)N/N=C\c2ccc(COc3ccc([N+](=O)[O-])cc3)o2)ccc1[N+](=O)[O-] | 36 | - | - | - | - | -
SMILES | dFosB act-1 | MEKK2wt PB1 HTS | DNA FID counter | MEKK3 PB1 HTS | MEKK2 mut-MEK5 | dFosB act-2
COc1cc(/C=N\Nc2nncn2N)ccc1OC(C)=O | - | - | - | - | - | .
COc1cc(NC(=O)C2Cc3ccccc3CN2S(C)(=O)=O)cc(OC)c1 (configuration not stated) | 23.2 | - | - | - | - | -
CCCCc1ccc(NC(=O)N2CCN(c3cc(C)nc4ccccc34)CC2)c(C)c1 | 37 | - | - | - | - | -
COc1ccc(-c2cc(C)no2)cc1S(=O)(=O)N1CCOc2ccc(C)cc21 | 44.1 | - | - | - | - | -
O=C(Nc1ccc2c(c1)CCCN2C(=O)c1cccs1)c1c(F)cccc1Cl | - | - | - | - | - | .
CCOc1ccc(-n2nnc3c(=O)n(CC(=O)NCc4ccco4)cnc32)cc1 | 22.0 | - | - | - | - | -
CC(=O)N1CCN(c2ccc(S(=O)(=O)NCCN(C(C)C)C(C)C)cc2[N+](=O)[O-])CC1 | - | - | - | - | - | .
CCCCn1c(N)c(N(CCC(C)C)C(=O)c2cccc(N3C(=O)c4ccccc4C3=O)c2)c(=O)[nH]c1=O | 21.8 | . | . | . | . | -
CCN(Cc1cnn(C)c1)C(=O)CC1C(=O)NCCN1Cc1cccc(OC)c1OC (configuration not stated) | - | - | - | - | - | .
Cc1cc2nc(-c3ccc(SCC(=O)Nc4ccc5c(c4)OCCO5)nc3)[nH]c2cc1C | 32 | - | - | - | - | -
Cc1ccc(-n2nc3c(=O)n(CCCC(=O)NCc4ccccc4Cl)nc(C)c3c2C)cc1 | - | - | - | - | - | .
Nc1nonc1-c1nc2ccccc2n1CC(=O)N/N=C\c1ccc(-c2ccc(Cl)cc2)o1 | 35 | - | - | - | - | -
Cc1ccc(NC(=O)Cn2nc([N+](=O)[O-])c(Br)c2C)cc1C | 49.2 | - | - | - | - | -
O=C(/C=C/c1ccc(Cl)cc1)Nc1nccs1 | 22.9 | - | - | - | - | -
O=C(CSc1nnnn1-c1ccccc1)Nc1nsc(-c2ccc(Cl)cc2)n1 | 58 | - | - | - | - | -
Cc1ccc(S(=O)(=O)N(C)CC(=O)N2CCN(Cc3ccccc3)CC2)cc1 | - | - | - | - | - | .
NC(=O)c1nc(-c2cccs2)nc2c1[nH]c(=O)n2-c1ccc(F)cc1 | 122.7 | - | - | - | - | -
CCOC(=O)c1ccc(NC(=O)COc2ccc(CNCCO)cc2OCC)cc1 | - | - | - | - | - | .
Cc1ccc(-c2cc(C(=O)Nc3cccnc3)[nH]n2)c(O)c1C | 25.0 | - | - | - | - | -
Cc1c(CCO)c(=O)n2n1CCCC2 | - | . | . | . | . | .
Nc1cc(N2CCCCC2)c(Cl)cc1[N+](=O)[O-] | - | - | - | - | - | .
O=C(Nc1ccc(NC(=O)c2ccc3c(c2)OCCO3)cc1)c1ccccc1 | 35.2 | - | - | - | - | -
O=C(NNc1ccccc1[N+](=O)[O-])Nc1ccc(Cl)c(Cl)c1 | 29.1 | - | - | - | - | -
O=C(Cc1cccc2ccccc12)N/N=C/c1ccc(OC(=O)/C=C/c2ccco2)cc1 | 18 | - | - | - | - | -
COc1ccc(/C=C/C(=O)Nc2c(C)nn(C)c2C)cc1COc1ccc(Cl)cc1Br | 130.8 | - | - | - | - | -
